In the library only some 2.4% were active in any assay of this set; here they are far more common.
MEKK2wt PB1 HTS: raises or lowers MEK5 binding to wildtype human MEKK2 PB1 domain; Q9Y2U5; bead flow cytometry, Alexa488-MEK5 binding to MEKK2 WT; actives lie on both sides; binding response (% of control), % at 10 µM; actives 1.1% (n = 290,000); in the data active means binding response below about 67% or above about 130%
MEKK2 mut-MEK5: signal of MEK5 binding to mutant human MEKK2 PB1 domain | bead flow cytometry, Alexa488-MEK5 binding to MEKK2 mutant | percent response, % at 10 µM | actives 0.35% (n = 290,000) | AID 1530; in the data active means percent response above about 24%, passing the limit was not always enough
MEKK3 PB1 HTS: raises or lowers MEK5 binding to the human MEKK3 PB1 domain; actives 1.4% (n = 290,000); binding response (% of control), % at 10 µM; bead-based flow cytometry, Alexa488-MEK5 binding to MEKK3; actives lie on both sides; 0 = blocked by unlabeled MEK5, 100 = vehicle; Q99759;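 active means binding response more than 3 SD above or below the average of its plate-row segment, actives on both sides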;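 further: Alexa488 bead fluorescence after subtracting the streptavidin-only scavenger bead signal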
Target sequence (Q99759 whole entry, looked up, the tested form may be a part): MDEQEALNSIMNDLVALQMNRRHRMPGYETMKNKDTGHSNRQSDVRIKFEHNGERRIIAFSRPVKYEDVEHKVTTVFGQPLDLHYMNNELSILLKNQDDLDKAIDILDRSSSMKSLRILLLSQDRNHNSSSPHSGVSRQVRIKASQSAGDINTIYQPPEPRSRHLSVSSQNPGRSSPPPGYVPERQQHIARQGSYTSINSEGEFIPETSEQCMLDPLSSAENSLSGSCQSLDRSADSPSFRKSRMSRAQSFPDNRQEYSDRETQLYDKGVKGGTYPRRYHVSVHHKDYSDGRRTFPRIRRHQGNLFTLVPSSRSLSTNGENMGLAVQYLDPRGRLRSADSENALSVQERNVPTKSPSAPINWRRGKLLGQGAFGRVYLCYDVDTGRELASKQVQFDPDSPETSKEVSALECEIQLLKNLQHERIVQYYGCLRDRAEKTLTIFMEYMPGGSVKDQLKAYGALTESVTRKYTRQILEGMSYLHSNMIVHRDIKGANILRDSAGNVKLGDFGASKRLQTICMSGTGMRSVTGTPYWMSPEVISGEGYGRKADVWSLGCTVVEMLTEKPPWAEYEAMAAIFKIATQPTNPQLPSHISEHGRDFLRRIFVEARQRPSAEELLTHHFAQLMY
Pf gamet viab: inhibitors of late stage P. falciparum gametocyte viability; actives 0.065% (n = 150,000); P. falciparum stage V gametocytes, ATP luminescence, 24 h; inhibition, % at 10.9 µM;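 active means inhibition above the mean plus 3 SD of compounds within the control limits, set per campaign, cut at about 38% in these data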
Arbovirus inh: antivirals against arbovirus infection; inhibition, % at 10 µM; actives 0.37% (n = 200,000); arbovirus infection cell-based antiviral screen; AID 1251; in the data active means inhibition above about 30%
MEKK2wt confirm: raises or lowers MEK5 binding to wildtype human MEKK2, retest | actives 2.4% (n = 5,900) | AID 1892 | bead flow cytometry, Alexa488-MEK5 binding to MEKK2 WT; actives lie on both sides | shares compounds with MEKK3 PB1 HTS | binding response (% of control), % at 10 µM; in the data active means binding response below about 16% or above about 210%; inactive means in between
MEKK2mut-MEK5: signal of MEK5 binding to mutant human MEKK2, retest; actives 2% (n = 5,900); shares compounds with MEKK3 PB1 HTS; bead flow cytometry, Alexa488-MEK5 binding to MEKK2 mutant; percent response, % at 10 µM; in the data active means percent response mostly above about 71%, no sharp cut-off; inactive means mostly below about 38%;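 further: higher means compound restores mutant binding toward wildtype level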
MEKK3-MEK5 inh: MEKK3-MEK5 PB1 inhibition, single concentration confirmation; actives 1.8% (n = 5,900); binding response (% of control), % at 10 µM; shares compounds with MEKK3 PB1 HTS; bead flow cytometry, Alexa488-MEK5 binding to MEKK3; active compounds read low;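 active means binding response below 72% of control, or above a set upper limit, though filed actives all read lower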;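 further: lower values mean stronger disruption of MEK5 binding to MEKK3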
Hits are given with their value; n = inactive; x = not tested or not shown; [ ] = another dose, or the depositor's remark.

SMILES | MEKK2wt PB1 HTS | MEKK2 mut-MEK5 | MEKK3 PB1 HTS | Pf gamet viab | Arbovirus inh | MEKK2wt confirm | MEKK2mut-MEK5 | MEKK3-MEK5 inh
OCCCCNCc1ccc(OCc2ccc(Cl)cc2)cc1 | 181 | 37 | n | x | n | n | n | n
N#C/C(=C\c1ccc(N2CCOCC2)cc1)c1ccccc1 | n | n | 137 | x | n | n | n | n
CCc1ccc(C(=O)NCc2ccc(Cl)cc2)cc1 | n | n | 71[inhibitor] | n | n | n | n | n
COc1cccc(C(=O)N2CCN(Cc3ccccn3)CC2)c1 | n | n | n | x | x | x | x | x
COc1cc(C(=O)N2CCN(C(=O)c3ccco3)CC2)c([N+](=O)[O-])cc1OC | n | n | n | n | n | x | x | x
CCOC(=O)N/N=C(\C)c1ccc(Br)cc1 | n | n | n | n | n | x | x | x
CN(CCCC(=O)Nc1ccc(Br)cc1F)S(=O)(=O)c1ccccc1 | n | n | n | n | x | x | x | x
Cc1ccc(-n2nnnc2SCC(=O)NC2CCCc3ccccc32)cc1 (centres undefined) | n | n | 140 | n | n | n | n | n
Cc1cc(N2CCN(c3ccccc3)CC2)nc(NCc2ccccc2)n1 | 168 | n | n | x | n | n | n | n
CCCCN1C(=O)CCC(C(=O)O)C1c1ccccc1 (centres undefined) | -1.0[inhibitor] | n | 0.0[inhibitor] | x | n | n | n | n
CCOc1ccc(N(CC(=O)NCc2cccnc2)S(=O)(=O)c2ccc(F)cc2)cc1 | n | n | n | x | x | x | x | x
COc1ccc(NC(=O)c2cc(C)nc3ccccc23)c(OC)c1 | n | n | n | n | n | x | x | x
COCCN(C(=O)COC(=O)COc1ccc(Cl)c(C)c1)c1c(N)n(Cc2ccccc2)c(=O)[nH]c1=O | n | n | n | x | x | x | x | x
CCCCOc1ccc(CONS(=O)(=O)c2ccc(NC(C)=O)cc2)cc1Cl | n | n | 160 | n | n | n | n | n
Cc1cc2c(cc1C)NC(CC(=O)NCc1ccccc1)C(=O)N2 (centres undefined) | n | n | n | x | n | x | x | x
Cc1nn(C)cc1CN1CCCC(C(=O)c2ccc(-c3ccccc3)c(F)c2)C1 (centres undefined) | 147 | n | n | x | n | n | n | n
COc1ccc(NC(=O)c2sc3nc(Cc4ccccc4)cc(C(F)(F)F)c3c2N)cc1OC | n | n | 159 | n | n | n | n | 35
CCC(=O)NC1(Cc2ccc(O)cc2)CCCCC1 | n | n | n | n | n | x | x | x
O=C(Nc1cc(F)cc(F)c1)c1ccc(NCCc2ccccc2)c([N+](=O)[O-])c1 | n | n | n | n | n | x | x | x
Cc1ccc(C(=O)C[n+]2cccc3cc(C)ccc32)cc1 | x | x | 25[inhibitor] | n | n | n | n | n
CCN1CCN(c2cc(C(C)(C)C)nc3c(-c4ccccc4)c(C)nn23)CC1 | 147 | n | n | x | n | n | n | n
Clc1ccc(-c2csc(N/N=C/c3ccc4c(c3)OCO4)n2)cc1 | n | n | 136 | n | n | n | n | n
CC(C)N1CCN(Cc2ccc(C#CCCO)cc2)CC1CCO (centres undefined) | n | n | n | n | n | x | x | x
Cc1cccc2nc(-c3ccco3)oc(=O)c12 | n | n | n | x | x | x | x | x
O=C(c1ccco1)N1CCN(C(=O)N2c3ccccc3Sc3ccccc32)CC1 | n | n | 78[inhibitor] | n | n | n | n | n
SMILES | MEKK2wt PB1 HTS | MEKK2 mut-MEK5 | MEKK3 PB1 HTS | Pf gamet viab | Arbovirus inh | MEKK2wt confirm | MEKK2mut-MEK5 | MEKK3-MEK5 inh
NC(=O)C1(N2CCCCC2)CCN(S(=O)(=O)c2cc(Cl)sc2Cl)CC1 | n | n | n | n | x | x | x | x
CNC(=O)CSc1nnc(C(C)C)n1C | n | n | 136 | n | n | n | n | n
CCOC(=O)C(C(=O)Nc1cccc(C)c1)C1CCCCC1 (centres undefined) | -4.0[inhibitor] | n | n | x | n | n | n | n
O=C(CSc1nc(-c2ccccc2)nc2ccccc12)Nc1cccc(C(=O)O)c1 | 6.0[inhibitor] | n | 4.0[inhibitor] | n | n | n | n | n
Cc1ccc(-c2noc(-c3ccoc3C)n2)cc1 | n | n | n | n | n | x | x | x
CCN(CC)CC(=O)Nc1ccc2c(c1)N(C(=O)CN(CC)CC)c1ccccc1CC2 | n | n | n | n | n | x | x | x
COc1ccc(OCCC(=O)N2CCCCC2)cc1 | x | x | x | x | n | x | x | x

High-throughput results deposited in PubChem by several laboratories.
